# “And” between values parts separate entries of the source, which are not always exact repeats. Equal values may be shown once. Results filed as inconclusive are left out. Where a call stands in place of a potency, no number is given. Unmarked numbers belong to inactive results. The source made the active and inactive calls. Unless noted, calls follow the shape of the dose curve; as a rule, active = well fitted curve in the direction sought with a large enough effect; inconclusive = small, poorly fitted or top-dose-only effect, or another doubt; inactive = no such curve, though single readings can be large; an effect the other way counts as inactive or inconclusive.
# Tests used:
# [1] = molecular target: Cellular tumor antigen p53 (Homo sapiens) (UniProt P04637); test: Primary qHTS for small molecule compounds that upregulate eGFP-tagged delta133p53alpha (in N-terminal) cells. (AID 2060322); conditions: NCI-H358 eGFP-delta133p53alpha fluorescence, 24 h; activation: stronger effect = higher value; also: series mostly up to about 56 µM; nearly all actives have a fitted effect of over 75% in size
# Outline: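 NCI-H358 cells pre-induced 24 h with 10 ng/ml doxycycline to express N-terminal eGFP-delta133p53alpha, then dosed 24 h at 37C without doxycycline; fixed, Hoechst-stained, GFP intensity by laser scanning cytometry, normalized to DMSO (0%) and 57.5 uM 5-azacytidine (100%).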
# [2] = molecular target: Cellular tumor antigen p53 (Homo sapiens) (UniProt P04637); test: Primary qHTS for small molecule compounds that upregulate eGFP-tagged delta133p53alpha (in C-terminal) cells. (AID 2060324)
# Outline: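 C-terminal eGFP-tagged delta133p53alpha NCI-H358 line; dox-induced (100 ng/ml, 24 h) then plated without dox; compounds pinned in titration, 24 h 37 °C/5% CO2; PFA fix, Hoechst nuclei; GFP by LSC.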
# [3] = molecular target: Aldehyde dehydrogenase, mitochondrial (Homo sapiens) (UniProt P05091); test: qHTS for Inhibitors of the Aldehyde Dehydrogenase Family (ALDH2) Validation screens (AID 2061302; active = well fitted inhibition curve with a large enough effect; title and protocol of this record describe different tests)
# [4] = molecular target: Aldehyde dehydrogenase, mitochondrial (Homo sapiens) (UniProt P05091); test: qHTS for Inhibitors of the Aldehyde Dehydrogenase Family (ALDH2) Confirmatory screens (AID 2061303; active = well fitted inhibition curve with a large enough effect; title and protocol of this record describe different tests; also: nearly all actives have a fitted effect of over 45% in size)
# [5] = qHTS for Inhibitors of the Aldehyde Dehydrogenase Family (ALDH1A2, ALDH1A3, ALDH2, ALDH3A1) (AID 2061307); also: nearly all actives have a fitted effect of over 50% in size; as to potency: test system not described further here; potency is read from the fitted curve at half-maximal effect
# [6] = molecular target: Retinaldehyde dehydrogenase 3 (Homo sapiens) (UniProt P47895); test: qHTS for Inhibitors of the Aldehyde Dehydrogenase Family (ALDH1A3) Validation screen (AID 2061312); also: nearly all actives have a fitted effect of over 45% in size; also: potency is read from the fitted curve at half-maximal effect
# [7] = molecular target: Aldehyde dehydrogenase 1A1 (Homo sapiens) (UniProt P00352); test: qHTS for Inhibitors of the Aldehyde Dehydrogenase Family (ALDH1A1) Confirmatory screens (AID 2061316); also: potency is read from the fitted curve at half-maximal effect; nearly all actives have a fitted effect of over 65% in size
# [8] = BET inhibitor-based combinations targeting novel dependencies in MECOM-rearranged (r) AML: SET-2 cell line (AID 2202231); conditions: SET-2 AML cells viability, CellTiter-Glo luminescence, 48 h; viability: stronger effect = lower value, series mostly up to about 46 µM; also: nearly all actives have a fitted effect of over 35% in size
# Outline: (§1)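 Here, 11-point titrations of each agent were applied to 500 seeded cells and incubated 48 hr; CellTiter-Glo signal, scaled against DMSO and empty wells, was integrated as AUC, then Z-scored within the individual line.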
# [9] = BET inhibitor-based combinations targeting novel dependencies in MECOM-rearranged (r) AML: OCI-AML3 cell line (AID 2202232); conditions: Potency: OCI-AML3 viability; also: series mostly up to about 46 µM; nearly all actives have a fitted effect of over 35% in size
# Outline: as §1
# [10] = BET inhibitor-based combinations targeting novel dependencies in MECOM-rearranged (r) AML: MV-4-11 cell line (AID 2202233); also: nearly all actives have a fitted effect of over 45% in size
# Outline: (§2)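 Normalized to DMSO and empty-well controls, the luminescence data from CellTiter-Glo after 48 hr drug exposure were fitted across 11 concentrations. Reported metrics are area under the dose-response curve and its Z-transformed form.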
# [11] = BET inhibitor-based combinations targeting novel dependencies in MECOM-rearranged (r) AML: HNT-34 cell line (AID 2202234); also: nearly all actives have a fitted effect of over 35% in size
# Outline: as §2
# [12] = BET inhibitor-based combinations targeting novel dependencies in MECOM-rearranged (r) AML: UCSD-AML1 cell line (AID 2202235); also: series mostly up to about 46 µM; nearly all actives have a fitted effect of over 40% in size
# Outline: as §2
# [13] = BET inhibitor-based combinations targeting novel dependencies in MECOM-rearranged (r) AML: AML-191 cell line (AID 2202236; also: nearly all actives have a fitted effect of over 35% in size)
# Outline: as §1
# [14] = BET inhibitor-based combinations targeting novel dependencies in MECOM-rearranged (r) AML: AML-194 cell line (AID 2202237; also: nearly all actives have a fitted effect of over 40% in size)
# Outline: as §1
# Cellular tumor antigen p53 (Homo sapiens), sequence (P04637 whole entry, looked up): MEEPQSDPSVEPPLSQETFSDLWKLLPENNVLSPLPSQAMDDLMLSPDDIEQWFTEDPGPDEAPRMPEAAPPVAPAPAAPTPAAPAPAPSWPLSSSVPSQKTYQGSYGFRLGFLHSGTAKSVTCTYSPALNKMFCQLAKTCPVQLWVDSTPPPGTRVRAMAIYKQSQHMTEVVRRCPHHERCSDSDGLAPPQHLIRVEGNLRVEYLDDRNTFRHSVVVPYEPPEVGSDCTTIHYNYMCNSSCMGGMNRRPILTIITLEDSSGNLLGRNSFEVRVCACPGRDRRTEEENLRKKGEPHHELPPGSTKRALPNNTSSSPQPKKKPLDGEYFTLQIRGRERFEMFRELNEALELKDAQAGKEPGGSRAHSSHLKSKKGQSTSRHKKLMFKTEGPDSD
smiles,measurement,setting,value
CCCN1CCC[C@@H]2Cc3nc(N)ncc3C[C@H]21,activation,[1],-29.3% and -27.1%
same,Potency,[2],inactive
same,Potency,[3],inactive
same,Potency,[4],inactive
same,Potency,[5],inactive
Cc1cc([C@@H]2CCCN2C)on1,activation,[1],4.82%
same,Potency,[2],inactive
same,Potency,[3],inactive
Oc1ccc2c3c1O[C@H]1c4oc5ccccc5c4C[C@@]4(O)C(C2)N(CC2CC2)CCC314 (stereo partly drawn),activation,[1],-83.6%
same,Potency,[2],inactive
same,Potency,[3],inactive
same,Potency,[6],inactive
O=c1ccc2[nH]cc(C3=CCNCC3)c2[nH]1,activation,[1],-8.35%
same,Potency,[2],inactive
same,Potency,[3],inactive
same,Potency,[5],inactive
same,Potency,[6],0.398 µM (active)
NC(=O)COc1c(F)cc(SCCNS(=O)(=O)c2ccccc2)cc1F,activation,[1],-8.4%
same,Potency,[2],inactive
same,Potency,[3],inactive
same,Potency,[4],inactive
same,Potency,[5],11.3 µM (active)
same,Potency,[6],inactive
same,Potency,[7],14.2 µM (active)
CC(N)Cc1c[nH]c2ccc(OCc3cccs3)cc12 (stereo not drawn),activation,[1],-31.9%
same,Potency,[2],inactive
same,Potency,[3],inactive
same,Potency,[6],inactive
CCCCCN(C)CCC(O)(P(=O)(O)O)P(=O)(O)O,activation,[1],3.78% and 4.27%
same,Potency,[2],inactive
same,Potency,[3],inactive
same,Potency,[6],inactive
NC(CCP(=O)(O)O)C(=O)O (stereo not drawn),activation,[1],-26.8%
same,Potency,[2],inactive
same,Potency,[3],inactive
same,Potency,[6],inactive
CC(C)NC(C)Cc1ccc(I)cc1 (stereo not drawn),activation,[1],-3.39%
same,Potency,[2],inactive
same,Potency,[3],inactive
same,Potency,[6],inactive
NCCc1c[nH]c2ccc(O)cc12,activation,[1],-1.52%
same,Potency,[2],inactive
same,Potency,[3],inactive
O=C1C=CC(=O)C=C1,activation,[1],48.4%
same,Potency,[2],inactive
same,Potency,[3],inactive
same,Potency,[6],inactive
CN1CCc2cccc(Cl)c2CC1,activation,[1],-13.1%
same,Potency,[2],inactive
same,Potency,[3],inactive
same,Potency,[6],inactive
c1ccc2sc(C3(N4CCCCC4)CCCCC3)cc2c1,activation,[1],14.7%
same,Potency,[2],inactive
same,Potency,[3],inactive
same,Potency,[6],inactive
NC(=O)CN1CCCC1=O,activation,[1],-3.35% and 1.41%
same,Potency,[2],inactive
same,Potency,[3],inactive
same,Potency,[6],inactive
CC(N)Cc1c[nH]c2ccc(O)cc12 (stereo not drawn),activation,[1],-0.781%
same,Potency,[2],inactive
same,Potency,[3],inactive
same,Potency,[6],inactive
CC(N)c1cccc(Cl)c1Cl (stereo not drawn),activation,[1],-35.4%
same,Potency,[2],inactive
same,Potency,[3],inactive
same,Potency,[6],inactive
CC(C)NP(=O)(NC(C)C)OP(=O)(NC(C)C)NC(C)C,activation,[1],-39%
same,Potency,[2],inactive
same,Potency,[3],inactive
same,Potency,[6],inactive
CCCN1CCC[C@@H]2Cc3[nH]ncc3C[C@H]21,activation,[1],-5.86% and -11.2% and 2.09%
same,Potency,[2],inactive
same,Potency,[3],inactive
same,Potency,[6],inactive
C[C@@H](N)Cc1cnc[nH]1,activation,[1],5.3%
same,Potency,[2],inactive
same,Potency,[3],inactive
same,Potency,[6],inactive
CN(C(=O)Cc1ccc(Cl)c(Cl)c1)C(CN1CCCC1)c1cccc(OCC(=O)O)c1 (stereo not drawn),activation,[1],-43.2%
same,Potency,[2],inactive
same,Potency,[3],inactive
same,Potency,[6],inactive
CNCC(O)c1ccc(O)cc1 (stereo not drawn),activation,[1],-9.6% and -1.8% and -6.7%
same,Potency,[2],inactive
same,Potency,[3],inactive
same,Potency,[6],inactive
same,viability,[8],116%
same,Potency,[9],inactive
same,Potency,[10],inactive
same,Potency,[11],inactive
same,Potency,[12],inactive
same,Potency,[13],inactive
same,Potency,[14],inactive
COc1ccc2c(c1OC)C(=O)O[C@H]2[C@@H]1c2cc3c(cc2CCN1C)OCO3,activation,[1],9.21% and -17.4%
same,Potency,[2],inactive
same,Potency,[3],inactive
same,Potency,[6],inactive
NC1CC1c1ccccc1 (stereo not drawn),activation,[1],-3.62% and 6.08%
same,Potency,[2],inactive
same,Potency,[3],inactive
same,Potency,[6],inactive
O=c1[nH]c2ccccc2n1CCCN1CCC(n2c(=O)[nH]c3cc(Cl)ccc32)CC1,activation,[1],22.2% and -21.7%
same,Potency,[2],inactive
same,Potency,[3],inactive
same,Potency,[6],inactive
same,viability,[8],95.9%
same,Potency,[11],inactive
same,Potency,[14],inactive
O=C(O)CC[N+](=O)[O-],activation,[1],-18.9%
same,Potency,[2],inactive
same,Potency,[3],inactive
same,Potency,[6],inactive
C=CCN1C[C@@H](C)N([C@H](c2ccc(C(=O)N(CC)CC)cc2)c2cccc(OC)c2)C[C@@H]1C,activation,[1],-25.3%
same,Potency,[2],inactive
same,Potency,[3],inactive
same,Potency,[6],inactive
C[N+]1(C)C2CCC1CC(OC(=O)C(CO)c1ccccc1)C2 (stereo not drawn),activation,[1],-2.46% and -16.7%
same,Potency,[2],inactive
same,Potency,[3],inactive
same,Potency,[6],inactive
O=C(O)c1nn(Cc2ccc(Cl)cc2Cl)c2ccccc12,activation,[1],21.3% and 19.8% and -21.2%
same,Potency,[2],inactive
same,Potency,[3],inactive
same,Potency,[6],inactive
same,Potency,[9],inactive
same,Potency,[10],inactive
same,Potency,[13],inactive
same,Potency,[14],inactive
c1ccc(C2CC2)c(OCC2=NCCN2)c1,activation,[1],9.21% and -4.03%
same,Potency,[2],inactive
same,Potency,[3],inactive
same,Potency,[6],inactive
